This note sets out measurements from PubChem BioAssay AID686971 (National Center for Advancing Translational Sciences (NCATS), 2013).

The structures appear in SMILES notation. The whole screen tested about 360,000 compounds, of which about 7,500 (2.1%) were called active. Inconclusive results (about 8%) are left out. Calls follow the shape of the dose curve; as a rule, active = well fitted cell-killing curve with a large enough effect; inconclusive = small, poorly fitted or top-dose-only effect, or effect the other way, or another doubt; inactive = no such curve, though single readings can be large or run the other way. Many of the other results were omitted from the sample, so actives are more common in it than they were.
Potency is read from the fitted curve at half-maximal effect.

The assay can be described thus: qHTS for induction of synthetic lethality in tumor cells producing 2HG: qHTS for the HT-1080-IDH1KD cell line.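 As to activity, negative = toxicity: 0% = DMSO wells and -100% = cell-free medium wells.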 The settings on record: HT-1080 IDH1 knockdown viability, ATP luminescence, 48 h; series mostly up to 46.1 µM; activity, negative = toxicity: at the top concentration. The method in brief:
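HT-1080-IDH1KD cells (IDH1 knocked down), 750/well in RPMI with 5% FBS, treated with compound 48 h at 37 degrees C. Viability by CellTiter-Glo luminescence, normalised to DMSO and no-cell wells; concentration-response curves classed.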
Turning to `CC1(C(=O)NS(=O)(=O)c2ccccc2)CCN1C(=O)C/C=C/c1ccccc1` (centres undefined), the “activity, negative = toxicity” value is 24% (inactive). On the same count and under the same terms, the result for `COc1ccc(COC[C@H](CC(C)C)N2CCN(C(=O)c3cccc(C(F)(F)F)c3)CCC2=O)cc1` reads -17.8% (inactive); that for `Cc1ccc(C(=O)NC(C)C(c2cccs2)N2CCOCC2)cc1C` (centres undefined), -21.6% (inactive). Consider `CCOc1ccccc1N1CCN(C(=O)COc2ccc3c(C)cc(=O)oc3c2)CC1`, for which the “activity, negative = toxicity” value is -13.8% (inactive). The same measure, in the same setting: the value for `O=C(COc1ccc(S(=O)(=O)N2CCCC2)cc1[N+](=O)[O-])N1CCCCC1` was 2.99% (inactive); that for `CCOC(=O)c1ccccc1OC(=O)Oc1ccccc1C(=O)OCC` was -13.5% (inactive). Still for that read-out and setting: the result for `O=C(Nc1cccc(Cc2ccccc2)c1)Nc1ccc2nc([C@@H]3O[C@H](CO)[C@@H](O)[C@H](O)[C@H]3O)[nH]c2c1` reads 27.1% (inactive); that for `COc1ccc(NC(=O)C(Br)C(C)C)cc1` (centres undefined), -0.582% (inactive). As to `CCOc1ccc(NC(=O)CSc2nnc3c(n2)[nH]c2ccc(S(=O)(=O)N4CCOCC4)cc23)cc1`, the “activity, negative = toxicity” value is 23.2% (inactive). On the same count and under the same terms, the value for `Cc1cc(NC(=O)CCC(=O)N(c2cccc(F)c2)C(C(=O)NC2CCCC2)c2ccncc2)no1` (centres undefined) was -1.39% (inactive). Consider `CN(NC(=O)c1ccccc1F)c1nc(C(F)(F)F)nc2ccccc12`, for which the Potency is 0.206 µM (active).

Turning to `CC1(C(=O)Nc2cccc3c2CCCC3)CCN1C(=O)C1(c2ccccc2)CC1` (centres undefined), the “activity, negative = toxicity” value is -21.8% (inactive).

For the compound `CCCCCn1c(SCCC(C)C)nc2c1c(=O)[nH]c(=O)n2C`, the Potency was 20.6 µM (active).

Turning to `Nc1[nH]c(C(=O)c2ccccc2)c(-c2ccc(Br)cc2)c1C(=O)NC1CC1`, the “activity, negative = toxicity” value was 2.93% (inactive). For the compound `COc1ccc(OC)c(S(=O)(=O)n2c([N+](=O)[O-])cnc2C)c1`, the “activity, negative = toxicity” value was 7.69% (inactive).

Regarding `CCN1/C(=C/c2ccc3ccc(C)cc3[n+]2CC)Sc2ccccc21`, the Potency is 20.6 µM (active). As for `CCCCC[C@H](C)N1C[C@@H](COCc2ccccc2)Oc2cc(N3CCC[C@@H]3CO)ccc2S1(=O)=O`, the “activity, negative = toxicity” value was 6.19% (inactive).

Turning to `CN(C)CCNC(=O)c1cccc(-c2cnc3c(NC=O)cc(-c4cccc(C(F)(F)F)c4)cn23)c1`, the Potency is 18.4 µM (active).

For `Brc1ccc2nc(-c3ccccc3)c(Cc3ccccc3)n2c1`, the “activity, negative = toxicity” value is 18.4% (inactive). Same read-out and setting: the value for `CC1(C(=O)O)CCCN(C(=O)/C=C/c2ccccc2)C1` (centres undefined) was 16.9% (inactive); that for `Cc1cccc(CNC(=O)c2sc(=O)n(Cc3ccccc3C)c2C)c1` was -6.96% (inactive).

For the compound `Cc1c(C(=O)N2CCCc3ccccc32)sc2nc(-c3ccccc3)cn12`, the “activity, negative = toxicity” value was 8.39% (inactive). The same measure, in the same setting: the value for `C[C@H](CO)N1C[C@H](C)[C@@H](CN(C)C(=O)c2cccc(F)c2)Oc2cc(-c3cncnc3)ccc2S1(=O)=O` was 2.86% (inactive). Turning to `CN1CCn2cnc(C(=O)NCC(=O)OC(C)(C)C)c2C1=O`, the “activity, negative = toxicity” value was 7.32% (inactive). On the same count and under the same terms, the value for `COc1cc(/C=N\NC(=O)C2C(=O)NCC2c2ccccc2)cc(OC)c1O` (centres undefined) was 2.02% (inactive); that for `CCOc1ccc(C(C)C)cc1S(=O)(=O)n1nc(C)cc1C` was 6.39% (inactive). As for `O=C1C=C(c2ccc(Cl)cc2)C(=O)N1Nc1ccccc1`, the Potency is 18.4 µM (active).

On to `Oc1ccc(-c2nnc(Nc3ccccc3)c3ccccc23)cc1`, for which the “activity, negative = toxicity” value was 1.46% (inactive). Same read-out and setting: the value for `CC1(C(=O)Nc2ccccc2Br)CCN1C(=O)CC1CC1` (centres undefined) was 3.95% (inactive).
